Assay results from PubChem BioAssay (EPA / NIEHS).
Values joined by “and” are separate entries in the source; they are usually repeats but may differ in a detail not shown here. Equal entries are not always repeated. Some compounds were tested as several samples or in several runs, with calls that do not always agree. Active and inactive are the calls of the source. How the source made its calls: active means hit-call score of the fitted dose curve at least 0.9, where 1 is the maximum; inactive means score below 0.9.

read-out: KRT18 (gene 3875); test: BSK_BE3C_Keratin818: BioMAP Diversity Plus: BE3C Assay for Keratin 818 Biomarker Activity (AID 2284282); details: primary human bronchial epithelial cells
Description: BSK_BE3C is a cell-based, multiplexed-readout assay that uses bronchial epithelial cell, a human lung primary cell, with measurements taken at 24 hours after chemical dosing in a 96-well plate.BSK_BE3C_Keratin818 is an assay component measured in the BSK_BE3C assay. It measures Keratin 8/18 antibody related to regulation of gene expression using ELISA technology.Data from the assay component BSK_BE3C_Keratin818 was analyzed at the endpoint, BSK_BE3C_Keratin818, in the positive analysis fitting direction relative to DMSO as the negative control and baseline of activity. Using a type of binding reporter, gain or loss-of-signal activity can be used to understand protein changes. To generalize the intended target to other relatable targets, this assay endpoint is annotated to the 'cell adhesion molecules' intended target family, where the subfamily is 'keratin'.
The levels of cell surface (or secreted, indicated by the prefix "s") biomarker endpoints were measured by ELISA. Overt cytotoxicity to cells in confluent adherent cultures (all systems other than the BT system) was assessed by measuring total protein levels using sulforhodamine B (SRB) staining in parallel cultures at the time of biomarker measurements, indicated as SRB endpoints. For proliferation assays for adherent cell types, individual cell types are cultured at sub-confluence and relative cell numbers quantified by SRB staining at time points optimized for each system (48 h: 3C and CASM3C systems; 72 h: BT and HDF3CGF systems; 96 h: SAg system). SRB was performed by staining cells with 0.1% SRB after fixation with 10% TCA and reading wells at 560 nm.Viability and proliferation of PBMC (T cells) was quantified by Alamar Blue reduction for the SAg and BT systems. For PBMC viability (referred to as PBMC Cytotoxicity within the assay endpoint names), cells were plated (75,000/well in a 96-well plate) and then chemical samples added for 1 h before addition of activators, SEB and TSST-1 (20 ng/mL final concentration each). Cells were incubated for 90 h. Then, Alamar Blue (20 uL/well) (Invitrogen, Cat DAL1100) was added for 6 h, and the plates were read with a fluorescence microplate reader at 546/580 nm (excitation/emission). For PBMC proliferation, cells were plated and activated as above but incubated for only 16 h prior to addition of Alamar Blue. Plates were read after 6 h.

Row | SMILES | outcome | AC50
1 | O=C(O)CCC(F)(F)C(F)(F)C(F)(F)C(F)(F)C(F)(F)F | inactive | 
2 | O=S(=O)(O)C(F)(F)C(F)(F)C(F)(F)C(F)(F)C(F)(F)C(F)(F)C(F)(F)C(F)(F)C(F)(F)C(F)(F)F |  | 21 µM (active) and 18 µM (active)
3 | O=P(O)(O)CCC(F)(F)C(F)(F)C(F)(F)C(F)(F)C(F)(F)C(F)(F)F | inactive | 
4 | CN(Cc1cnc2nc(N)nc(N)c2n1)c1ccc(C(=O)N[C@@H](CCC(=O)O)C(=O)O)cc1 | inactive | 
5 | CCCCCCCCCCCC | inactive | 5.09 µM (active)
6 | O=C1NS(=O)(=O)c2ccccc21 | inactive | 
7 | OCC(F)(F)C(F)(F)C(F)(F)C(F)(F)C(F)(F)C(F)(F)C(F)(F)C(F)(F)C(F)(F)C(F)(F)C(F)(F)F | inactive | 
8 | O=C(CC(=O)C(F)(F)C(F)(F)C(F)(F)F)c1cccs1 |  | 10.8 µM (active) and 14.7 µM (active)
9 | O=C(O)CCC(F)(F)C(F)(F)C(F)(F)C(F)(F)C(F)(F)C(F)(F)F | inactive | 
10 | C=CC(=O)OCCC(F)(F)C(F)(F)C(F)(F)C(F)(F)C(F)(F)C(F)(F)C(F)(F)C(F)(F)F | inactive | 
11 | O=C(O)C(F)(F)OC(F)(F)C(F)(F)OC(F)(F)C(F)(F)OC(F)(F)C(F)(F)C(F)(F)C(F)(F)F |  | 3.28 µM (active) and 2.7 µM (active)
12 | Oc1c(Cl)cc(Cl)cc1Sc1cc(Cl)cc(Cl)c1O |  | 9.64 µM (active) and 7.03 µM (active)
13 | Oc1ccc(Cc2ccccc2O)cc1 | inactive | 
14 | CN(CCO)S(=O)(=O)C(F)(F)C(F)(F)C(F)(F)C(F)(F)C(F)(F)C(F)(F)C(F)(F)C(F)(F)F | inactive | 
15 | O=P(O)(O)CCC(F)(F)C(F)(F)C(F)(F)C(F)(F)C(F)(F)C(F)(F)C(F)(F)C(F)(F)F | inactive | 
